Screens as filed in PubChem.
PRMT1 FP inh – inhibitors of human PRMT1; Q99873; AID 652257; actives 1.3% (n = 370,000); inhibition, % at 2.79 µM; recombinant PRMT1, activity-based probe fluorescence polarization;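 active = inhibition above about 21% made by adding two undisclosed values, limit read from the data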
Target sequence (Q99873 whole entry, looked up): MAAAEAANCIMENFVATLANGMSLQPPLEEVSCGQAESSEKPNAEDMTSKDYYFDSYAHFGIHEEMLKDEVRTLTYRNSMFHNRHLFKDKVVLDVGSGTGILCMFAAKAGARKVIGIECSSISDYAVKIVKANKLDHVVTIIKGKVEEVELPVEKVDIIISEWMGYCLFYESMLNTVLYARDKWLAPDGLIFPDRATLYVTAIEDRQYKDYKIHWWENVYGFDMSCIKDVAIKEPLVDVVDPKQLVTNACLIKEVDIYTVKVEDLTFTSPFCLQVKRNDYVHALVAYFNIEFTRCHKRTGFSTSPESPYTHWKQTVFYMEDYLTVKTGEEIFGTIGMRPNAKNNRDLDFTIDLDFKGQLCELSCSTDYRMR
ABHD5 PLIN5 PPI – inhibitors of human ABHD5-perilipin-5 interaction; Q00G26+Q8WTS1; Split G. princeps luciferase complementation, luminescence, 4 h; inhibition, % at 4 µM; actives 0.78% (n = 360,000); AID 602281;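 active = inhibition above the mean inhibition across every tested compound plus 3 SD, cut at about 22% in these data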
TLR4 MyD88 comp – blocks binding of human TLR4 to MyD88; O00206+Q99836; HeLa CL3-4 TLR4/MyD88 BLA complementation, FRET ratio; AID 861; inhibition, % at 8.4 µM; actives 0.18% (n = 200,000); in the data active = inhibition above about 25%
rCAG binder – r(CAG) repeat RNA binding. inhibition, % at 3 µM. actives 1.3% (n = 370,000). AID 651821. TO-PRO-1 dye displacement fluorescence;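 active = inhibition above the plate cutoff, the mean of all test compounds on that plate plus 3 SD, cut at about 35% in these data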;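 note: higher means more dye released from RNA so lower well fluorescence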
TLR9-MyD88 inh – inhibitors of human TLR9-MyD88 binding; Q9NR96+Q99836; inhibition, % at 4.98 µM; actives 0.21% (n = 340,000); CHO BLA complementation TLR9-MyD88, CCF4 FRET ratio; AID 504734;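 active = inhibition above the mean over all tested compounds plus 3 SD, cut at about 21% in these data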
NOD2 RIPK2 PPI – blocks binding of human NOD2 to RIPK2. O43353. CHO BLA complementation NOD2-RIPK2, CCF4 ratio. inhibition, % at 4.98 µM. actives 0.38% (n = 360,000). AID 624267; in the data active = inhibition above about 21%
Numbers stand for hits; – = inactive; · = no result given; ! = not active in a repeat. Most compounds without a hit are left out; they make up all but 3.3% or so of the library.

SMILES	PRMT1 FP inh	ABHD5 PLIN5 PPI	TLR4 MyD88 comp	rCAG binder	TLR9-MyD88 inh	NOD2 RIPK2 PPI
Cc1ccc(N=Cc2cc3c(cc2O)OC(N)=C(C#N)C3c2ccccc2)cc1 (configuration not stated)	–	–	–	–	–	–
Cc1cnc(C)c(Nc2nc(C(N)Cc3ccc(Cl)cc3)cs2)n1 (configuration not stated)	25	–	·	–	·	–
CCOc1ccc(C(=O)CC(C(=O)O)N2CCN(Cc3ccccc3)CC2)cc1 (configuration not stated)	·	95.3	·	·	–	–
O=C(O)c1ccc(/C=N\Nc2ccc(S(=O)(=O)N3CCOCC3)cc2[N+](=O)[O-])cc1	–	–	·	–	–	–
CCN1/C(=C/c2ccc3cc(C)ccc3[n+]2CC)Sc2ccccc21	–	23	–	–	–	–
Cc1ccc(C(=O)Nc2nnc(S(=O)(=O)Nc3ccccc3C)s2)cc1C	–	–	·	45	–	–
CCOC(=O)C1=C(COC(=O)c2ccc(Cl)nc2)NC(=O)NC1C (configuration not stated)	–	–	·	–	–	–
O=C(NC1CCCC1)C(C1CC1)n1c(-c2cc3ccccc3[nH]2)nc2ccccc21 (configuration not stated)	–	–	·	–	·	–
C=C1[C@@H](OC(C)=O)CC[C@]2(C)[C@@H]1C[C@@H]1C[C@H](OC(C)=O)C(C)=C([C@@H](OC(C)=O)[C@@H]2OC(C)=O)C1(C)C	–	–	·	–	–	–
COc1ccc(C2=CSC(/N=C/c3ccc(F)cc3)=NN2)cc1	24	–	–	–	–	–
O=S(=O)(c1ccc(C2=CSC3=NCCN23)cc1)N1CCOCC1	23.7	–	–	–	–	–
COCCN1C(=O)CN(S(C)(=O)=O)CC1(C)C(=O)Nc1c(C)cccc1C (configuration not stated)	–	–	·	–	·	–
COc1ccnc(N=CNOCc2cccc(C(F)(F)F)c2)c1C#N	–	–	–	–	–	–
Cc1cc(SCC(=O)N(C)CC(=O)Nc2ccc(F)cc2)nc2ccccc12	–	–	–	–	–	–
S=c1[nH]nc(-c2n[nH]c3c2CCC3)n1N=Cc1c[nH]c2ccccc12	22	·	·	–	·	·
COc1cc2cc(C(=O)Nc3ccc4c(c3)OCCO4)[nH]c2cc1OC	–	–	·	–	–	–
COC(=O)c1ccc(CCc2cc(O)ccc2O)cc1	·	42	·	·	–	–
CCCc1c(C)[nH]c2ccc(C(=O)O)cc2c1=S	–	–	·	45	–	–
CC=CCn1c(SCc2ccccc2)nc2c1c(=O)[nH]c(=O)n2C	24	–	·	–	·	–
CC(=O)Nc1ccc(Nc2c([N+](=O)[O-])c(=O)n(-c3ccccc3)c3ccccc23)cc1	–	–	–	–	–	–
O=C(C[n+]1cc(-c2ccc(Cl)c(Cl)c2)n2c1CCC2)N1c2ccccc2Sc2ccccc21	–	33.7	–	–	–	–
COc1ccc(OC)c(S(=O)(=O)N(C(C)=O)c2ccc3oc(=O)sc3c2)c1	53	–	–	–	–	–
CCN1/C(=C/c2ccc3cc(C)ccc3[n+]2CC)Sc2cc(C)c(C)cc21	–	–	–	–	–	–
COc1ccc(CNCc2ccncc2)c(OC)c1	–	–	·	–	–	–
CCN(CC)CCCn1c2c(c(SCC(=O)Nc3ccc(OC(F)(F)F)cc3)nc1=O)CCC2	–	–	·	–	–	–
SMILES	PRMT1 FP inh	ABHD5 PLIN5 PPI	TLR4 MyD88 comp	rCAG binder	TLR9-MyD88 inh	NOD2 RIPK2 PPI
Cc1cc(Nc2ccc(C(=O)O)cc2)nc(N)n1	–	–	·	–	–	–
COC(=O)CS(=O)(=O)c1nnc([C@H](Cc2ccccc2)NC(=O)OC(C)(C)C)o1	–	56.5	–	–	–	45.5
O=C(/C=C/c1ccc(-c2ccccc2)o1)c1ccccc1	25	–	–	–	–	–
O=C(CNc1ccc2ccccc2c1)N/N=C/c1ccncc1	22	–	·	–	–	–
COC(=O)c1ccccc1NC(=O)CSc1ncccn1	–	–	·	–	–	–
O=C(C[n+]1cc(-c2ccc(Cl)cc2)n2c1CCC2)N1c2ccccc2Sc2ccccc21	–	22.6	–	–	–	–
Cc1cc2c(cc1S(=O)(=O)N1CCN(c3cccc(C)c3C)CC1)OCCN2C	–	–	·	–	–	–
C#CCOCCOCCOCCNc1nc(N2CCN(C(=O)CCCCCCCCCCNC(=O)[C@H](CCCCN)n3cc(CCO)nn3)CC2)nc(N2CCN(C(=O)CCCCCCCCCCNC(=O)[C@H](CCCN=C(N)N)n3cc(C[C@@H](C)CC)nn3)CC2)n1	·	50	·	·	22	–
CC(C)(C)c1ccc(C2(C)NC(=O)NC2=O)cc1 (configuration not stated)	–	–	·	–	–	–
Cc1cccc(NC(=O)C2(c3cccs3)CCOCC2)n1	–	–	–	–	–	–
CCn1c(-c2ccccc2)csc1=Nc1ccc(O)cc1	–	–	–	–	–	–
COc1ccc(S(=O)(=O)N2CCOC2CNC(=O)C(=O)NCCc2ccc(S(N)(=O)=O)cc2)cc1 (configuration not stated)	–	–	·	–	–	–
CCCCCCN1C[C@H](O)[C@@H](n2cc(C3CC3)nn2)C[C@@H]1c1ccc(C)cc1	–	–	·	–	–	–
O=C(CSc1nnc(C2COc3ccccc3O2)o1)N1CCCC1 (configuration not stated)	23	–	–	–	–	–
NS(=O)(=O)c1ccc(CNC(=O)/C=C/c2ccco2)cc1	–	23	·	–	–	–
N#CC1=C(N)SC(N)=C(C#N)C1c1ccc([N+](=O)[O-])cc1	31	–	–	–	–	–
CCOC(=O)c1ccc(N2C(=O)CC(Sc3ncccn3)C2=O)cc1 (configuration not stated)	21	–	·	–	–	–
O=C1c2nc3cc(-c4ccco4)[nH]n3c(=O)c2CN1C1CCCCC1	23	–	·	–	·	–
CCOC(=O)c1nc(NNC(=O)c2ccc([N+](=O)[O-])cc2)sc1C	–	–	·	37	–	–
c1cc2c(cc1C1=NNC(=NC3CC3)SC1)OCCO2	46.3	–	–	–	–	–
Cc1ccc2nc(-c3ccc(NS(=O)(=O)c4ccc(F)c(F)c4)cc3)sc2c1	–	–	–	75	–	–
COc1ccc(/C(O)=C2/C(=O)C(=O)N(Cc3ccco3)C2c2cccs2)cc1 (configuration not stated)	24	–	–	–	–	–
Cc1ccc(/C=C/C(=O)Nc2nc3ccccc3[nH]2)cc1	–	–	–	–	–	–
O=C(N/N=C/c1ccco1)c1cccc(N2Cc3ccccc3C2)c1	–	–	–	37	–	–
COC(=O)c1sc2nc(N3CCCCC3)c3c(c2c1N)CCCC3	–	–	–	–	–	–
